About 3,300 (0.97%) of roughly 340,000 compounds were called active.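 How the source made its calls: active means maximum activity change below -70%; inconclusive means maximum activity change from -70% to -50%; inactive means maximum activity change above -50%.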 The full list was thinned out, with actives kept by preference.
Test system: Potassium voltage-gated channel subfamily H member 2, brain isoform KCNH2 3.1 (human)
Assay: qHTS for Inhibitors of KCHN2 3.1: Mutant qHTS
Settings: U2OS KCNH2 3.1, thallium flux FluxOr; hits give low values
Text: Many antipsychotic drugs that inhibit the neurotransmitter dopamine also bind to hERG1 channel which might help explain their antipsychotic activity but also produces cardiac side effects. The discovery of the novel KCNH2 3.1 isoform offers a potential new target for the development of antipsychotic drugs without cardiac side effects. This proposal will use a high throughput thallium flux assay developed for KCNH2 to screen compounds that modulate the activity of KCNH2 3.1. The wild type KCNH2 channel will also be screened in parallel to help define the selective modulators of this KCNH2 3.1 potassium channel. The resulting compounds will be validated in electrophysiology experiments. The availability of animal models will allow future testing in vivo for effects on memory and other aspects of animal physiology linked with psychosis. NIH Chemical Genomics Center [NCGC] NIH Molecular Libraries Probe Centers Network [MLPCN] MLPCN Grant: MH096539 Assay Submitter (PI): James Barrow, Johns Hopkins University, Lieber Institute for Brain Development
U2OS cells were resuspended in cell media containing 10% fetal calf serum (FCS) at a concentration of 2 million cells / mL. The solution was treated with the mutant (3.1) virus at 1.77 x 10^8 / mL and allowed to incubate at room temperature in the dark. After 4 hours of incubation, DMEM + 10% fetal bovine serum (FBS) was added to the cell solution. Three microliter was then dispensed into a 1536 tissue culture treated black assay plates which were incubated overnight at 37 C. Two microliter of loading buffer (HBSS + HEPES + Red40 dye quencher + FluxOr dye) was added and the assay plates were incubated for 45 min at room temperature in the dark. […] A stimulation buffer was added to the plate and the second kinetic read (2 min) was obtained. The rate constant was calculated from the kinetic reads and normalized to the positive and negative DMSO controls.
On the % scale 0 is the no-effect control and ±100 the full control effect.

Row | SMILES | activity change
1 | CN1CCN(C(=O)COc2ccc(C(C)(C)C)cc2Br)CC1 | -2.07% (inactive)
2 | c1ccc(C2NCc3ccccc3-n3cccc32)cc1 (stereo not given) | 12.2% (inactive)
3 | CC(=O)NC(=O)NC(C)Cc1ccccc1 (stereo not given) | -18.9% (inactive)
4 | CC1=CC(=Cc2sc3ccccc3[n+]2C)C=C(C)O1 | -4.47% (inactive)
5 | COC(=O)CN1C(=O)C2(C(C(=O)OC)=C(N)Oc3ccccc32)C2=C1CC(C)(C)CC2=O (stereo not given) | -17.7% (inactive)
6 | COP(=O)(OC)C(NC(=O)c1ccc(C)cc1)C(Cl)(Cl)Cl (stereo not given) | 10.5% (inactive)
7 | CC1C2Cn3c(nc4ccccc43)C1N(C)O2 (stereo not given) | 20.5% (inactive)
8 | N#Cc1ccc(Cn2cc(C(=O)c3ccco3)c3ccccc32)cc1 | -80.8% (active)
9 | Cc1ncoc1C(=O)NCC1=C(c2cccc3ccccc23)C[C@@H]2CC[C@H]1N2Cc1ccco1 | -7.12% (inactive)
10 | c1ccc(CCN2CCC3(CC2)OCCO3)cc1 | -0.723% (inactive)
11 | COc1ccc(C(=O)C2CCCN(Cc3ccc(C)s3)C2)cc1OC (stereo not given) | -13% (inactive)
12 | CC1(C)C(c2ccccc2)=NC(c2cccnc2)=[N+]1[O-] | 0.45% (inactive)
13 | OCC#CC[N+]1(CC#Cc2ccccc2)CCCC1 | 13.7% (inactive)
14 | CC(C)c1ccc(OCC(=O)N2CCN(C)CC2)c(Br)c1 | -93.1% (active)
15 | COC(=O)C1=C(c2ccc(F)cc2OCc2ccccc2)C[C@@H]2CC[C@H]1N2C(=O)NCc1ccc(OC)c(OC)c1 | -73.8% (active)
16 | CC(=C1C(=O)c2ccccc2C1=O)N1CCN(CCN=Cc2c(O)n(C)c(=O)n(C)c2=O)CC1 | 10.3% (inactive)
17 | CC(Cc1ccccc1)NC=O (stereo not given) | 13.6% (inactive)
18 | CC1CC=CCC12C(=O)NC(=S)NC2=O (stereo not given) | 10.6% (inactive)
19 | COc1cccc(CN2CCCC(C(=O)c3ccccc3SC)C2)c1O (stereo not given) | -72.3% (active)
20 | COC(=O)C1=C(c2ccc(C(C)=O)cc2)C[C@@H]2CC[C@H]1N2C(=O)NCCNC(C)=O | 21.5% (inactive)

Row | SMILES | activity change
21 | COC(=O)C1=C(c2ccc(F)cc2OCc2ccccc2)C[C@@H]2CC[C@H]1N2C(=O)NCc1ccc2[nH]ccc2c1 | 1.25% (inactive)
22 | COc1ccc2[nH]c3c(c2c1)CCN[C@H]3C | 2.31% (inactive)
23 | CNC(=O)O/N=C(\N)Cc1csc2ccc(Cl)cc12 | 4.55% (inactive)
24 | CN(C)c1nc(N(C)C)nc(N(C#N)CCCl)n1 | -8.4% (inactive)
25 | c1ccc(CCNC2CCCCCC2)cc1 | 12.5% (inactive)
26 | CSC1=NP(=S)(SC)N(C)c2nc3n(c21)CCC3 (stereo not given) | -5.66% (inactive)
27 | CSc1ccc(C(=O)C2CCCN(Cc3ccn[nH]3)C2)cc1 (stereo not given) | -19% (inactive)
28 | NC(=O)Cn1cc(C(=O)c2ccccc2F)c2ccccc21 | 3.8% (inactive)
29 | CC(C)c1ccc(OCC(=O)N2CCCN(C)CC2)cc1 | 10.3% (inactive)
30 | O=c1c2ccccc2nc(/C=C/c2ccc(F)cc2)n1-c1ccccc1O | -2.48% (inactive)
31 | Cn1c(O)c(C=Nc2ccc3c(c2)CCC3)c(=O)n(C)c1=O | -17.3% (inactive)
32 | CC(=CCOc1ccc2ccc(=O)oc2c1)C1=CC(=O)C(C)(C)O1 | 4.08% (inactive)
33 | CCOC(=O)C1(Cc2ccc(Cl)cc2)CCN(C(C)CCn2cccn2)CC1 (stereo not given) | -115% (active)
34 | COc1cc(OC)cc(C2(C#N)CCN(C)CC2)c1 | 5.57% (inactive)
35 | COC(=O)C1=C(c2ccc(F)cc2OCc2ccccc2)C[C@@H]2CC[C@H]1N2C(=O)NCc1ccc(C(C)(C)C)cc1 | -19.4% (inactive)
36 | CCOC(=O)C1(CCc2ccccc2)CCN(Cc2ccco2)CC1 | -96.9% (active)
37 | CC(Cc1ccccc1)NCCC(c1ccccc1)c1ccccc1 (stereo not given) | -112% (active)
38 | Cc1cc(C)cc(NC(=S)NC2CC3CCCC(C2)N3Cc2cccs2)c1 (stereo not given) | -73.1% (active)
39 | CCN1c2nc3c(C)cccn3c(=O)c2CC2(C(=O)N(C)C(=O)N(C)C2=O)C1C (stereo not given) | -4.08% (inactive)
40 | CCOC(=O)C1(c2ccccc2)CCN(CC(O)c2ccc(NC(C)=O)cc2)CC1 (stereo not given) | -5.82% (inactive)

Source: PubChem BioAssay AID720553 (National Center for Advancing Translational Sciences (NCATS), 2013)
